Source: PubChem BioAssay
Calls of active or inactive are those of the source.

Assays:
[1] = compound effects on lung adenocarcinoma cell viability – A549, calcein-AM fluorescence, 48 h, basal, profiling panel (AID 1162); details: higher = more signal
[2] = compound effects on differentiated 3T3-L1 adipocyte viability – cell-based, 3T3-L1 adipocytes, calcein-AM fluorescence, 48 h, basal, profiling panel (AID 1163); details: 3T3-L1 adipocytes viability, higher = more signal
[3] = compound effects on hepatocellular carcinoma cell viability – HepG2, calcein-AM fluorescence, 48 h, basal, profiling panel (AID 1164); details: higher = more signal
[4] = compound effects on multiple myeloma cell viability – MM1S, calcein-AM fluorescence, 48 h, basal, profiling panel (AID 1165); details: higher = more signal;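 also: viability of MM1S multiple myeloma cells under basal unstimulated conditions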
[5] = calcein-AM signal in unstimulated myeloma cells – cell-based, calcein-AM fluorescence, 48 h, PK04 Diversity Set, profiling panel (AID 1166); details: RPMI8226 myeloma viability, higher = more signal;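 also: cells grown under basal conditions without added stimulus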
[6] = JC-1 mitochondrial signal, unstimulated HepG2 cells – cell-based, JC-1 fluorescence, 24 h, 100 nL compound, profiling panel (AID 1167); details: HepG2 mitochondrial potential, higher = more signal
[7] = JC-1 mitochondrial signal, unstimulated adipocytes – cell-based, JC-1 fluorescence, 3T3-L1 adipocytes, 24 h, 100 nL compound, profiling panel (AID 1168); details: JC-1 mitochondrial fluorescence, higher = more signal, called active from +8 up or from −8 down
[8] = JC-1 mitochondrial signal, unstimulated myeloma cells – cell-based, JC-1 fluorescence, RPMI8226, 24 h, 100 nL compound, profiling panel (AID 1169); details: JC-1 mitochondrial potential fluorescence, higher = more signal
[9] = JC-1 mitochondrial signal, unstimulated MM1S myeloma – cell-based, JC-1 fluorescence, 24 h, 100 nL compound, profiling panel (AID 1170); details: MM1S mitochondrial potential, higher = more signal
[10] = resazurin metabolic signal in A549 cells – cell-based, resazurin fluorescence, 24 h, PK04 Diversity Set, profiling panel (AID 1171); details: A549 viability, higher = more signal, called active from +8 up or from −8 down
Also: test concentration not given here.

SMILES	z-score [1]	z-score [2]	z-score [3]	z-score [4]	z-score [5]	z-score [6]	z-score [7]	z-score [8]	z-score [9]	z-score [10]
O=C(NCc1ccc(F)cc1)[C@H]1C[C@H]2C(=O)N3CCC[C@H]3C(=O)N2[C@H]1c1ccc(O)cc1	-0.965	0.625	-0.647	-0.896	-0.625	0.552	0.811 (inactive)	0.207	-0.396	-0.0909 (inactive)
O=C(NCc1ccccc1)[C@@H]1c2ccccc2C(=O)N(Cc2ccc(OC(F)(F)F)cc2)[C@H]1c1ccc(CO)cc1	1.29	0.711	0.77	-0.279	0.473	2.44	-0.602 (inactive)	-0.728	0.809	1.39 (inactive)
C=CC1c2cc(O)c(OC)cc2CCN1C (stereo not given)	-1.24	0.281	0.0372	0.121	0.212	-1.17	-0.82 (inactive)	0.222	-0.67	-0.535 (inactive)
O=C1[C@H]2C=C(I)[C@H](C[C@@H]2c2ccccc2)[C@@]12CO2	-1.3	-0.417	-0.382	-3.18	-3	-1.74	0.789 (inactive)	-1.2	-1.32	-0.122 (inactive)
COc1ccc([Si](C)(C)[C@H]2[C@H](CCO)O[C@@]3(C(=O)N(Cc4cccc(N(C=O)c5ccccc5)c4)c4ccccc43)[C@@H]2C)cc1	-0.533	0.441	-3.83	-1.18	-4.23	1.01	0.549 (inactive)	-1.03	-1.85	-2.2 (inactive)
CC(C)NC(=O)[C@@H]1c2ccccc2C(=O)N(Cc2ccccc2C(F)(F)F)[C@H]1c1ccc(CO)cc1	-0.385	-0.341	-0.052	-0.321	0.749	0.186	-1.81 (inactive)	0.317	0.0239	2.53 (inactive)
C=C(COC)/C(=C/C[C@H](OC(C)=O)c1ccccc1OCCO)c1cc(C(=O)OC)ccc1OC	-0.168	1.66	-0.63	-3.06	-1.74	0.532	-0.112 (inactive)	0.0983	-1.29	-0.0553 (inactive)
C=CC[C@]1(C(=O)NCC(O)CO)COC(c2ccc(OCCCO)cc2)=N1 (stereo not given in full)	-0.188	-0.191	-0.323	-0.244	0.146	-0.512	-0.604 (inactive)	0.00774	-0.307	-0.106 (inactive)
COC(=O)C[C@H]1O[C@@]2(C[C@@H]1[Si](C)(C)C)C(=O)N(C)c1ccccc12	0.904	0.69	0.606	0.561	-0.356	1.23	0.63 (inactive)	-1.09	0.965	0.543 (inactive)
C=CCC(OC(C)=O)[C@@H]1[C@@H](N(Cc2cccc3ccccc23)C(=O)c2ccc(-c3ccccc3)cc2)c2cc(OCCCO)ccc2N1C(=O)Cc1ccc2ccccc2c1 (stereo not given in full)	-0.217	0.153	0.581	-1.54	-0.729	1.9	-0.407 (inactive)	-0.342	0.164	0.706 (inactive)
NC(=O)N1C(=O)C2C(C1=O)C1C=C(CCCO)C2C(C2CC2)N1Cc1sc2ccccc2c1Cl (stereo not given)	1.01	0.66	0.839	-2.97	-0.868	0.709	0.0485 (inactive)	-0.0842	0.193	1.09 (inactive)
CN(C)CCCCNC(=O)[C@H]1C[C@H]2C(=O)N3CCC[C@H]3C(=O)N2[C@H]1c1cccc(OCCO)c1	-0.893	-0.0471	-0.458	0.123	0.291	-1.05	0.119 (inactive)	0.712	0.0655	0.677 (inactive)
CC(C)NC(=O)[C@@H]1c2ccccc2C(=O)N(Cc2ccc(OC(F)(F)F)cc2)[C@H]1c1ccc(CO)cc1	0.531	1.34	-0.315	1.09	-1.85	2.18	-1.32 (inactive)	0.24	-0.498	0.0746 (inactive)
CN1C(=O)C2C=CC(C(O)c3ccc(-c4ccccc4)s3)N(NC(=O)OC(C)(C)C)C2C1=O (stereo not given)	-0.823	-1.6	-0.68	0.244	-0.906	-1.73	-0.339 (inactive)	-0.0635	0.856	0.117 (inactive)
COc1cc(OC)c(C(O)C2C=CC3C(=O)N(c4ccccc4)C(=O)C3N2Nc2ccc(C(C)C)cc2)cc1Br (stereo not given)	2.48	-1.15	1.49	-0.534	-0.203	-0.115	-0.171 (inactive)	-0.126	-0.66	-0.101 (inactive)
COC(=O)C(CC#Cc1ccc2c(c1)[C@]1(C(=O)N2)[C@H](c2ccc(OCCO)cc2)N2[C@H](c3ccccc3)[C@H](c3ccccc3)OC(=O)[C@H]2[C@@H]1C(=O)N1CCCCCCC1)C(=O)OC	0.996	0.915	0.846	0.491	-1.88	-0.386	-1.82 (inactive)	-1.08	-1.36	-0.387 (inactive)

SMILES	z-score [1]	z-score [2]	z-score [3]	z-score [4]	z-score [5]	z-score [6]	z-score [7]	z-score [8]	z-score [9]	z-score [10]
O=C1OCCC=C[C@H]2OC34C=CCN(c5ccc6ccccc6c5)C(=O)[C@H]3N(CCO)C(=O)[C@@H]4C12 (stereo not given in full)	0.327	-0.423	0.0955	0.508	0.037	-0.409	-0.502 (inactive)	0.122	0.611	-0.751 (inactive)
COC(=O)c1cccc([C@H]2OC(=CC(=O)OC(C)C)C[C@@H](c3cccc(C(=O)OC)c3)O2)c1	-0.921	0.229	-0.248	-3.15	-1.64	-0.571	-1.52 (inactive)	-1.08	-2.76	-0.0417 (inactive)
Cc1ccc(S[C@]2(C(=O)NC(C)C)CC(=O)N(C3CCCCC3)[C@@H]2c2ccc(CO)cc2I)cc1	-0.0909	0.0617	-0.938	-2.07	-2.68	1.06	-0.0605 (inactive)	-0.351	-1.12	0.81 (inactive)
CCCNC(=O)[C@@]1(c2ccc([N+](=O)[O-])cc2)CC(=O)N(C(C)C)[C@@H]1c1ccc(CO)cc1	0.186	0.81	-0.359	0.167	0.11	-0.534	-0.584 (inactive)	0.195	0.892	0.0564 (inactive)
COc1cc(C(O)C2C=CC3C(=O)N(c4ccccc4)C(=O)C3N2Nc2ccccc2F)cc(OC)c1OC (stereo not given)	0.0221	-0.603	-0.162	-1.76	-1.63	-1.15	-1.01 (inactive)	0.446	0.142	-0.28 (inactive)
COc1cc(CO)cc(I)c1O[C@H]1C=C(C(=O)NCCO)C[C@@H](NC2CCCCCC2)[C@@H]1O	-0.226	-0.174	0.806	-3.23	-0.334	1.09	0.426 (inactive)	-0.441	-3.21	0.406 (inactive)
CC(C)(C)OC(=O)CC[C@]1(C(=O)NCC(O)CO)N=C(c2ccc(OCCCO)cc2)O[C@H]1c1ccccc1N=[N+]=[N-] (stereo not given in full)	0.0239	0.809	0.324	-0.312	-0.198	0.0858	2.2 (inactive)	-0.832	-0.591	0.35 (inactive)
COc1cc(C(O)C2C=CC3C(=O)N(c4ccccc4)C(=O)C3N2Nc2ccccc2)cc(OC)c1OC (stereo not given)	-0.591	-1.66	-0.342	0.294	-0.0482	-2.43	-1.22 (inactive)	-0.953	-0.116	-0.427 (inactive)
CN(C)CCCNC(=O)[C@@]1(Cc2ccccc2I)c2ccccc2C(=O)N(C2CCCCC2)[C@H]1c1ccc(CO)cc1	-4.29	-0.546	-5.11	-3.78	-4.34	-2.13	2.14 (inactive)	-1.01	-2.49	-6.91 (inactive)
COCCOC(=O)N1C(=O)[C@@]2(c3ccccc31)[C@H](C(=O)N1CCN(c3ncccn3)CC1)[C@H]1C(=O)O[C@H](c3ccccc3)[C@H](c3ccccc3)N1[C@@H]2c1ccccc1OCCO	1.14	0.549	-0.0577	0.0079	-0.203	-0.195	0.204 (inactive)	-0.248	-0.742	-0.166 (inactive)
CCOC(=O)C1=CCC(c2cc3ccccc3[nH]2)N(CCN2CC(C(=O)OCC)=CCC2c2cc3ccccc3[nH]2)C1 (stereo not given)	-0.638	0.552	0.105	0.183	-0.54	-0.4	-0.73 (inactive)	-0.111	-1.83	0.161 (inactive)
[N-]=[N+]=Nc1ccccc1C[C@@]1(C(=O)NCC(O)CO)N=C(c2ccc(OCCCO)cc2)O[C@@H]1c1ccccc1 (stereo not given in full)	0.378	-0.326	0.75	-0.39	-0.342	0.582	-0.186 (inactive)	-1.2	-0.145	-0.235 (inactive)
C=CCC(OC(C)=O)[C@@H]1[C@@H](N(Cc2cccc3ccccc23)C(=O)Cc2ccc(OC)cc2)c2cc(OCCCO)ccc2N1C(=O)Cc1ccc2ccccc2c1 (stereo not given in full)	-0.105	0.759	-0.472	0.0986	-1.36	3	-0.199 (inactive)	-0.226	0.0724	0.719 (inactive)
C=C(CCCC)/C(=C/C[C@H](OC(=O)c1ccncc1)c1ccc(OCCO)cc1)c1cnc2ccccc2c1	1.09	0.464	0.014	-2.55	-0.499	1.98	-0.689 (inactive)	-0.756	-0.262	1.2 (inactive)
C=CCN1C(=O)[C@@]2(O[C@@H](CCn3cc([C@H](O)c4ccccc4)nn3)[C@H]([Si](C)(C)c3ccc(OC)cc3)[C@H]2C)c2cc(N3C(=O)c4cccc5cccc3c45)ccc21	0.248	-0.0484	-1.93	-1.87	-4.04	0.319	-0.127 (inactive)	-0.929	-1.37	-1.94 (inactive)
Cc1ccc(F)cc1S(=O)(=O)N[C@H]1CCN(Cc2ccc(OC(C)C)cc2)C1	0.376	-0.535	-0.7	-1.4	-1.93	-0.809	0.416 (inactive)	0.0436	-1.41	-0.477 (inactive)
